Measured values as given in PubChem BioAssay (NCI).
Compounds without any hit were thinned out: in the full panel of roughly 83,000, 20% have a hit.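 Method: cells in 96-well plates; compound added at one concentration; 48 h incubation; percent growth measured; values under 10 scored active.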 Values without a mark were called inactive. Active and inactive are the calls of the source.

What was measured:
Assay in all cases: NCI-60 one-dose screen, 48 h (100 = growth as untreated, 0 = no growth, -100 = all killed)
[1] = system: NCI-H23 lung; details: 10 µM unless noted
[2] = system: NCI-H226 lung; details: 10 µM unless noted
[3] = system: NCI-H322M lung; details: 10 µM unless noted
[4] = system: NCI-H460 lung; details: 10 µM unless noted
[5] = system: HOP-92 NSCLC; details: 10 µM
[6] = system: NCI-H522 lung; details: 10 µM
[7] = system: A549/ATCC NSCLC; details: 10 µM unless noted
[8] = system: 786-0 renal; details: 10 µM unless noted
[9] = system: COLO 205 colon; details: 10 µM unless noted
[10] = system: DU-145 prostate; details: 10 µM unless noted
[11] = system: K-562 leukemia; details: 10 µM unless noted
[12] = system: MALME-3M melanoma; details: 10 µM unless noted
[13] = system: MDA-MB-231 breast; details: 10 µM unless noted
[14] = system: RXF 393 renal; details: 10 µM unless noted
[15] = system: SF-268 CNS; details: 10 µM unless noted
[16] = system: SF-295 CNS; details: 10 µM unless noted
[17] = system: SF-539 CNS; details: 10 µM unless noted
[18] = system: UACC-257 melanoma; details: 10 µM unless noted
[19] = system: M14 melanoma; details: 10 µM unless noted

SMILES | growth [1] | growth [2] | growth [3] | growth [4] | growth [5] | growth [6] | growth [7] [%] | growth [8] | growth [9] [%] | growth [10] [%] | growth [11] | growth [12] | growth [13] | growth [14] | growth [15] [%] | growth [16] | growth [17] | growth [18] | growth [19]
C=C(NC(=O)[C@H](C(C)C)N(C)c1cccc2[nH]ccc12)C(=O)OC | 99.8% | 97.5% | 100% | 103% | 99.5% | 87.3% | 96.5 | 95.9% | 132 | 100 | 89.4% | 92.8% | 109% | 106% | 101 | 101% | 117% | 96.9% | 94.9%
CC1(C)C(O)NC(Cl)=C(C#N)C1(C#N)C#N (stereo unspecified) | 92.2% | 135% | 130% | 113% | 141% | 91.5% | 103 | 95.6% | 118 | 110 | 94.4% | 136% | 111% | 7.52% (active) | 123 | 174% | 95.9% | 109% | 110%
c1ccc(Nc2ncc3c(n2)-c2cccn2CC3)cc1 | 98.7% | 59.2% | 86.9% | 95.9% | 77.4% | 85.8% | 113 | 98.7% | 112 | 99.4 | 96.6% | 95.1% | 80.8% | 97.8% | 85.8 | 99.2% | 87.1% | 124% | 91.7%
O=C(/C=C/c1ccc(Br)cc1)c1ccccc1 | 97.9% | 90.8% | 106% | 101% | 96.2% | 77.8% | 73 | 85.1% | 109 | 95.6 | 59.4% | 104% | 101% | 98.7% | 90.9 | 96.7% | 100% | 84.3% | 87.6%
CCOC(=O)CSSCC(=O)OCC | 112% | 123% | 106% | 108% | 103% | 99.7% | 98.7 | 106% | 113 | 106 | 101% | 112% | 107% | 128% | 104 | 100% | 95.9% | 94.1% | 119%
O=C(NCCNCCO)c1cc([N+](=O)[O-])cc([N+](=O)[O-])c1O | 103% | 97.7% | 103% | 104% | 93.9% | 91.9% | 100 | 104% | 110 | 99.3 | 102% | 107% | 109% | 109% | 102 | 101% | 106% | 103% | 102%
CC(=O)OC1/C=C\CC/C=C\C1 (stereo unspecified) | 121% | 102% | 102% | 102% | 92.8% | 102% | 100 | 102% | 121 | 113 | 110% | 108% | 111% | 110% | 107 | 97.3% | 93.1% | 108% | 104%
NC(=O)CC(NC(=O)COc1ccc(Cl)cc1Cl)C(=O)O (stereo unspecified) | 101% | 102% | 102% | 104% | 96.4% | 98% | 106 | 108% | 106 | 104 | 103% | 105% | 105% | 108% | 101 | 100% | 111% | 107% | 106%
CCCC(C)c1cc(Cc2cc(Cl)cc(Cl)c2O)c(O)c(Cc2cc(Cl)cc(Cl)c2O)c1 (stereo unspecified) | -6.96% (active) | -4.21% (active) | 9.16% (active) | 3.71% (active) | -19.2% (active) | 4.06% (active) | 15 | 6.89% (active) | 23.9 | 26.8 | 7.77% (active) | -22.2% (active) | -13.4% (active) | -10% (active) | 16.3 | -38.6% (active) | -3.24% (active) | -3.64% (active) | 7.97% (active)
